Compounds without any hit were thinned out: in the full panel of roughly 83,000, 20% have a hit.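 Treatment: one concentration, 48 hours, 96-well format. Scoring: percent growth, with anything below 10 considered active.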 A number with no mark means an inactive call. Active and inactive are the calls of the source.
What was measured:
Assay in all cases: NCI-60 one-dose screen, 48 h (100 = growth as untreated, 0 = no growth, -100 = all killed)
Conditions in all cases: 10 µM unless noted
DU-145 prostate = tested on: DU-145 prostate
K-562 leukemia = tested on: K-562 leukemia
MALME-3M melanoma = tested on: MALME-3M melanoma
MDA-MB-231 breast = tested on: MDA-MB-231 breast
RXF 393 renal = tested on: RXF 393 renal
SF-268 CNS = tested on: SF-268 CNS
SF-295 CNS = tested on: SF-295 CNS
SF-539 CNS = tested on: SF-539 CNS
UACC-257 melanoma = tested on: UACC-257 melanoma
M14 melanoma = tested on: M14 melanoma
HCT-15 colon = tested on: HCT-15 colon
HT29 colon = tested on: HT29 colon
SNB-75 CNS = tested on: SNB-75 CNS
SNB-19 CNS = tested on: SNB-19 CNS
U251 CNS = tested on: U251 CNS
PC-3 prostate = tested on: PC-3 prostate
SK-MEL-5 melanoma = tested on: SK-MEL-5 melanoma
UACC-62 melanoma = tested on: UACC-62 melanoma
LOX IMVI melanoma = tested on: LOX IMVI melanoma
SK-MEL-28 melanoma = tested on: SK-MEL-28 melanoma

| Compound | growth (DU-145 prostate) | growth (K-562 leukemia) | growth (MALME-3M melanoma) | growth (MDA-MB-231 breast) | growth (RXF 393 renal) | growth (SF-268 CNS) | growth (SF-295 CNS) | growth (SF-539 CNS) | growth (UACC-257 melanoma) | growth (M14 melanoma) | growth (HCT-15 colon) | growth (HT29 colon) | growth (SNB-75 CNS) | growth (SNB-19 CNS) | growth (U251 CNS) | growth (PC-3 prostate) | growth (SK-MEL-5 melanoma) | growth (UACC-62 melanoma) | growth (LOX IMVI melanoma) | growth (SK-MEL-28 melanoma) |
| --- | --- | --- | --- | --- | --- | --- | --- | --- | --- | --- | --- | --- | --- | --- | --- | --- | --- | --- | --- | --- |
| CC1CCN(C(=O)CCCl)c2ccccc21 (stereo not given) | 113% | 147% | 121% | 85.4% | 123% | 99.7% | 160% | 126% | 94.2% | 95.4% | 102% | 102% | 87.9% | 96.7% | 102% | 103% | 104% | 89.7% | 91% | 109% |
| CCN1C(=O)N(CC)C2C1NC(=S)N2/N=C/c1ccc(OC)cc1 (stereo not given) | 78.5% | 20.1% | 54.4% | 69.5% | 59.8% | 71.8% | 42.1% | 55.2% | 61% | 29.9% | 33.2% | 8.46% (active) | 15.1% | 52.8% | 40.3% | 55.9% | 43.3% | 38.5% | 49.2% | 71% |
| CCN(CC)CCCN1C(=O)c2c(c(C)c3c(oc4ccc(OC)cc43)c2C)C1=O | 112% | 0.0716% (active) | 97.1% | 99.5% | 70.3% | 98.6% | 110% | 91.8% | 103% | 104% | 94.9% | 90.9% | 109% | 94.4% | 96.4% | 97.4% | 75.1% | 102% | 96.9% | 94.1% |
| CN(CCCNC(=O)Cc1ccc2ccc3cccc4ccc1c2c34)CCCNc1cc(-c2ccc3ccccc3c2)nc2ccccc12 | -90.7% (active) | -82.8% (active) | -57.7% (active) | -75.2% (active) | -24.1% (active) | -77.6% (active) | -36% (active) | -96.1% (active) | -70% (active) | -74.4% (active) | -69% (active) | -80.8% (active) | -94.6% (active) | -82.8% (active) | -49.3% (active) | -87.5% (active) | -93.1% (active) | -51.6% (active) | -54% (active) | -85.7% (active) |
| NC1=Nc2cc(OCCCCN3Cc4ccccc4C3)c(OCC3CC3)cc2C12CCCC2 | 65% | 2.5% (active) | -88.5% (active) | 19.3% | 30.2% | 56.1% | 61.7% | -8.18% (active) | -83.2% (active) | -89.7% (active) | 3.13% (active) | 2.03% (active) | 71.5% | 76.9% | 24.2% | 44.1% | -91.5% (active) | 50.5% | -80.7% (active) | -81.4% (active) |
| CC1(C)NCCC[C@]2(C)[C@H]3CC[C@H]4[C@H]5[C@H](C(=O)/C=C/c6cccnc6)CCC[C@]5(CO)CC[C@@]4(C)[C@]3(C)CC[C@@H]12 | 66.6% | -3.12% (active) | 85.7% | 67.4% | 66.2% | 72.9% | 84.3% | 81.4% | 86.5% | 85.8% | 33.5% | 3.84% (active) | 75.8% | 72.2% | 11% | 59.4% | 87% | 96.7% | 13% | 93.6% |
| COc1ccc(/C=C/C(=O)c2ccc(NC(=O)CSc3nc4c([nH]3)c(=O)n(C)c(=O)n4C)cc2)cc1OC | 97.4% | 79.3% | 95.9% | 84.4% | 87.5% | 83% | 92.6% | 80.1% | 87.4% | 92.5% | 89% | 103% | 82.3% | 62.5% | 49.6% | 94.6% | 92% | 81.4% | 78.3% | 95.7% |
